Compound activity as filed in PubChem BioAssay.
ClpP mod = qHTS Assay for Activators of ClpP; 1.9% of 340,000 active; Potency, µM (series often up to 57.5 µM), without a hit: at the highest dose activity change, negative = active; AID 651965, 2013; purified B. subtilis ClpP, FRET peptide cleavage, 20 min; active = well fitted falling curve with a large enough effect; inconclusive = small, poorly fitted or top-dose-only effect; inactive = no such curve, though single readings can be large or run the other way; also: the source files actives as falling curves though it sought activators and does not explain the sign; nearly all actives have a fitted effect of over 65% in size
Target sequence (P80244 whole entry, looked up): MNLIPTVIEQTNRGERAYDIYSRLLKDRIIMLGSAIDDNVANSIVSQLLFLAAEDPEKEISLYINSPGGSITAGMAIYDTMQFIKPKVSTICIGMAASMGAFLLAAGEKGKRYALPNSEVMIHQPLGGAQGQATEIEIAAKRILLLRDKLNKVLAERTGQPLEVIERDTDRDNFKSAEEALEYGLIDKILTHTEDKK
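Purified B. subtilis ClpP, 10 microg/mL final in Tris/HCl pH8 with KCl, BSA, glycerol and Tween-20, cleaved an Abz/nitrotyrosine-quenched decapeptide. Fluorescence (ex 320, em 430) was read at 0 and 20 min at room temperature. Delta was normalized to 5.8 microM ADEP and DMSO/no-enzyme controls.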
DT40 TDP1 no CPT = qHTS for Inhibitors of human tyrosyl-DNA phosphodiesterase 1 (TDP1): qHTS in cells in absence of CPT; 15% of 420,000 active; DT40 Tdp1-/- hTDP1 cells, no CPT, ATP luminescence, 48 h; Potency, µM (series often up to 46.2 µM), without a hit: at the highest dose activity change, negative = growth inhibition, actives largely listed as inhibitors; also: % is scaled to controls: 0 for no effect and ±100 for the full control effect; nearly all actives have a fitted effect of over 55% in size
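Compound effects on proliferation are scored in DT40 Tdp1-/-;hTDP1 cells in the absence of CPT. ATP levels (CellTiter-Glo luminescence) are recorded after a ≥48 hr, 37 °C incubation.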
DT40 TDP1 CPT = DT40-hTDP1 cell growth loss with CPT | chicken DT40 Tdp1-/-;hTDP1 cells + 20 nM CPT, ATP luminescence, 48 h | Potency, µM (series often up to 46.2 µM), inactives show at the top dose activity change, negative = growth inhibition, usual class: inhibitors | 12% of 420,000 active | AID 686979; also: % is scaled to controls: 0 for no effect and ±100 for the full control effect; nearly all actives have a fitted effect of over 55% in size
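Cell growth measured by CellTiter-Glo luminescence after a minimum 48 h, 37 C compound exposure with 20 nM CPT in Tdp1-knockout DT40 cells stably expressing hTDP1, seeded 400/well; qHTS titration format.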
TDP1 block = blocks human tyrosyl-DNA phosphodiesterase 1 | Q9NUW8 | recombinant TDP1, AlphaScreen DNA substrate cleavage | Potency, µM (titrated, usually from 130 µM), inactives show at the highest dose activity change, negative = inhibition, hits mostly inhibitors | 0.28% of 350,000 active | AID 485290; also: % is scaled to controls: 0 for no effect and ±100 for the full control effect; nearly all actives have a fitted effect of over 40% in size
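Signal: AlphaScreen proximity between streptavidin donor and anti-FITC acceptor beads on intact substrate. Reaction: Tdp1 1 nM, substrate 15 nM final, 5 min RT after 15 min compound preincubation.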
An asterisk follows results filed as active; [ ] = dose if it differs, or a comment. Sampled rows, rich in hits. Any-hit rate of the full collection: about 17%. Unless noted, calls follow the shape of the dose curve; as a rule, active = well fitted curve in the direction sought with a large enough effect; inconclusive = small, poorly fitted or top-dose-only effect, or another doubt; inactive = no such curve, though single readings can be large; an effect the other way counts as inactive or inconclusive. Potency is read from the fitted curve at half-maximal effect.

Results for COc1ccc(C(=O)Nc2ccc(-c3nc4ncccc4o3)cc2C)cc1Br ?
ClpP mod: inconclusive; DT40 TDP1 no CPT: inconclusive; DT40 TDP1 CPT: 10µM*; TDP1 block: 1%

Results for CC(C)NC(=O)N(C)C[C@@H]1Oc2ccc(NC(=O)Nc3ccc(C(F)(F)F)cc3)cc2CC(=O)N([C@H](C)CO)C[C@@H]1C ?
ClpP mod: 1%; DT40 TDP1 no CPT: inconclusive; DT40 TDP1 CPT: inconclusive; TDP1 block: 1%

Results for CN(C)c1nc(NC(C)(C)C)nc(NC(C)(C)C)n1 ?
DT40 TDP1 no CPT: 21µM*; DT40 TDP1 CPT: inconclusive; TDP1 block: 2%

Results for S=C1N(c2ccccc2)C(c2ccc(Br)cc2)N2CCCN12 (stereo not drawn) ?
ClpP mod: -3%; DT40 TDP1 no CPT: inconclusive; DT40 TDP1 CPT: -19%; TDP1 block: -3%

Results for O=C(NCc1cccc(F)c1)c1cccc2c1C(=O)c1ccc(Cl)cc1S2(=O)=O ?
ClpP mod: 3%; DT40 TDP1 no CPT: 5%; DT40 TDP1 CPT: inconclusive; TDP1 block: 5%

Results for O=C(CNC(=O)c1ccccc1F)N/N=C/c1cc(Br)ccc1OCc1ccccc1 ?
ClpP mod: -4%; DT40 TDP1 no CPT: 23µM*; DT40 TDP1 CPT: inconclusive; TDP1 block: 3%

What do the screens show for `COc1ccc(NC(=O)CSC2CC(=O)N(c3ccc4c(c3)OCCO4)C2=O)cc1` (stereo not drawn)?
ClpP mod: 1%; DT40 TDP1 no CPT: 23µM*; DT40 TDP1 CPT: 21µM*; TDP1 block: 11%

Results for CCOC(=O)N1CCC(N(CCOC)C(=O)Nc2ccc(Cl)c(Cl)c2)CC1 ?
ClpP mod: 1%; DT40 TDP1 no CPT: 10µM*; DT40 TDP1 CPT: 18µM*; TDP1 block: -1%

How did COc1ccc(S(=O)(=O)Nc2cc(C(=O)NC(C)C)ccc2N2CCOCC2)cc1 do in these assays?
ClpP mod: -1%; DT40 TDP1 no CPT: -17%; DT40 TDP1 CPT: inconclusive; TDP1 block: -7%

Results for CCOc1ccccc1C(=O)NC(C(=O)NCCc1ccccn1)C(C)C (stereo not drawn) ?
ClpP mod: 1%; DT40 TDP1 no CPT: inconclusive; DT40 TDP1 CPT: inconclusive; TDP1 block: 0%

What do the screens show for `COc1ccc(CCNc2nc(N3CCCCC3)nc(N3CCCCC3)n2)cc1OC`?
ClpP mod: -2%; DT40 TDP1 no CPT: 23µM*; DT40 TDP1 CPT: inconclusive; TDP1 block: 10%

How did CC1(C(=O)NCc2cccc3ccccc23)CCN1Cc1ccc(OC(F)(F)F)cc1 (stereo not drawn) do in these assays?
ClpP mod: -14%; DT40 TDP1 no CPT: inconclusive; DT40 TDP1 CPT: inconclusive

How did C=CC[C@H]1CC(C)=C[C@H](CC=C)N1C(=O)c1cc(COc2ccccc2SC)on1 do in these assays?
ClpP mod: -6%; DT40 TDP1 no CPT: 15µM*; DT40 TDP1 CPT: inconclusive; TDP1 block: 1%

What do the screens show for `COc1ccc2nc(SCc3cccc(C)c3)nc(C)c2c1`?
ClpP mod: 25µM*; DT40 TDP1 no CPT: inconclusive; DT40 TDP1 CPT: 1%

How did Cc1ccc(/C=N/c2sc3c(c2C#N)CCC3)s1 do in these assays?
ClpP mod: -1%; DT40 TDP1 no CPT: -25%; DT40 TDP1 CPT: 0%; TDP1 block: 3%

Results for COc1cc(C(=O)NCC(c2cccs2)N2CCOCC2)ccc1OCc1ccc(Cl)cc1 (stereo not drawn) ?
ClpP mod: -3%; DT40 TDP1 no CPT: 3.7µM*; DT40 TDP1 CPT: 6.5µM*

What do the screens show for `COc1cccc(C(C(=O)NCc2ccccc2)N(C(=O)c2csnn2)C2CC2)c1` (stereo not drawn)?
DT40 TDP1 no CPT: inconclusive; DT40 TDP1 CPT: inconclusive; TDP1 block: 9%[0.0935 µM]

What do the screens show for `Cc1cccc(OCCCSc2nc3ccccc3[nH]2)c1`?
ClpP mod: 1%; DT40 TDP1 no CPT: -13%; DT40 TDP1 CPT: inconclusive; TDP1 block: -1%

Results for CC(C)c1ccc(C(=O)NC(=S)NCc2cccnc2)cc1 ?
ClpP mod: 0%; DT40 TDP1 no CPT: 16µM*; DT40 TDP1 CPT: inconclusive; TDP1 block: 8%

What do the screens show for `COc1ccc(NCc2ccc(OC)c(Cn3ccnc3)c2)c(OC)c1`?
ClpP mod: 0%; DT40 TDP1 no CPT: inconclusive; DT40 TDP1 CPT: -29%

Results for Cc1nc(-c2ccccc2)sc1C(=O)Nc1ccc(S(N)(=O)=O)cc1 ?
DT40 TDP1 no CPT: 13µM*; DT40 TDP1 CPT: -25%

What do the screens show for `CCCCN(C)c1c(C)nc2ccc(C(=O)NCCc3c[nH]c4ccccc34)cn12`?
ClpP mod: 1%; DT40 TDP1 no CPT: inconclusive; DT40 TDP1 CPT: inconclusive

Results for CCc1ccc(CNC(=O)CCn2c(=O)c3cccn3c3ccc(F)cc32)cc1 ?
ClpP mod: -2%; DT40 TDP1 no CPT: inconclusive; DT40 TDP1 CPT: inconclusive; TDP1 block: 8%

How did Cc1n[nH]c(C)c1C(=O)CC1(O)C(=O)N(Cc2ccccc2)c2ccc(Br)cc21 (stereo not drawn) do in these assays?
ClpP mod: 0%; DT40 TDP1 no CPT: inconclusive; DT40 TDP1 CPT: inconclusive; TDP1 block: 5%

How did C=CC(C)N1C(=O)S/C(=C\c2ccc(N3CCOCC3)cc2C)C1=O (stereo not drawn) do in these assays?
ClpP mod: -8%; DT40 TDP1 no CPT: 13µM*; DT40 TDP1 CPT: 21µM*; TDP1 block: 1%

What do the screens show for `Cc1cccnc1C(NC(=O)C1CCN(Cc2ccc3ccccc3n2)CC1)c1ccc(Cl)cc1` (stereo not drawn)?
ClpP mod: -3%; DT40 TDP1 no CPT: 16µM*; DT40 TDP1 CPT: inconclusive

Results for C#CC[N+](CC)(CC)CC#Cc1ccccc1 ?
ClpP mod: -1%; DT40 TDP1 no CPT: 18µM*; DT40 TDP1 CPT: inconclusive

How did CCCCN(CCCNC(=O)CN1C(=O)COc2ccc(S(=O)(=O)N3CCC(C)CC3)cc21)Cc1ccccc1 do in these assays?
ClpP mod: -1%; DT40 TDP1 no CPT: inconclusive; DT40 TDP1 CPT: inconclusive; TDP1 block: 1%
